Compounds with a hit are over-represented: about 5.2% of the library has one in this group of screens.
PfM18AAP inh = PfM18AAP inhibitors, malaria aminopeptidase, primary screen, biochemical, QFRET, recombinant enzyme. hit rate 1.2% among 290,000. H-Glu-NHMec fluorogenic cleavage. M18 aspartyl aminopeptidase (Plasmodium falciparum 3D7). inhibition, % at 7.35 µM;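 active = inhibition above the campaign mean inhibition over all tested compounds plus 3 SD, cut at about 28% in these data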;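 note: 0% = plate median of test compound wells and 100% = 2 mM ZnCl2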
ALR H2O2 inh = inhibitors of human ALR sulfhydryl oxidase, primary screen, biochemical, H2O2 detection, HRP-luminol luminescence, single point; inhibition, % (concentration not given with the values); FAD-linked sulfhydryl oxidase ALR (Homo sapiens), P55789; AID 485317, 2010; purified ALR, DTT oxidation; hit rate 3.8% among 290,000;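 active = mean replicate inhibition above about 79%, with every replicate also reaching it, limit read from the data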
APOBEC3A inh = APOBEC3A ssDNA deaminase inhibitors, primary screen, selectivity assay for APOBEC3G inhibitor project, biochemical, FAM/TAMRA oligo cleavage fluorescence; recombinant A3A, FAM/TAMRA ssDNA deamination fluorescence; inhibition, % at 20 µM; hit rate 0.41% among 330,000; AID 493011, 2011;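 active = at least 40% inhibition at 20 µM here, with at most 30% in a related deaminase screen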;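 note: plate controls were A3A with DMSO for no effect and wells lacking A3A enzyme for full effect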
CR mimetic SO = reduction of superoxide in aged yeast, primary screen, HTS; hit rate 0.18% among 330,000; superoxide response (% of plate mean), % at 10 µM; S. cerevisiae aged cells, superoxide DHE fluorescence; hits give low values;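 active = superoxide response under a set limit, about three screen SD below normal, cut at about 65% in these data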;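 note: yeast aged for seven days with compound at 30 °C before DHE staining; 100% = average MFI of all compound-treated wells on the plate with controls excluded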
CendR NRP1 mod = modulators of CendR peptide binding to NRP-1, primary screen, biochemical, fluorescence polarization, uHTS | Neuropilin-1 (Homo sapiens), O14786 | FAM-RPARPAR peptide binding to NRP-1 | inhibition, % at 25 µM | hit rate 0.85% among 360,000 | AID 602438, 2012;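 active = inhibition or corrected inhibition above about 18%, plus a signal ratio from 0.5 to 1.5, limit read from the data, passing the limit was not always enough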
APOBEC3G inh = APOBEC3G DNA deaminase inhibitors, primary screen, biochemical, fluorescence, single-stranded DNA substrate, uHTS. AID 493012, 2011. DNA dC->dU-editing enzyme APOBEC-3G (Homo sapiens), Q9HC16. hit rate 0.28% among 330,000. recombinant A3G, ssDNA deamination FAM/TAMRA fluorescence. inhibition, % at 20 µM;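 active = inhibition of at least 40% at 20 µM, with no more than 30% in the related APOBEC3A deaminase screen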;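 note: plate controls were DMSO wells with A3G for no effect and wells lacking A3G enzyme for full effect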
Target sequence (Q9HC16 whole entry, looked up): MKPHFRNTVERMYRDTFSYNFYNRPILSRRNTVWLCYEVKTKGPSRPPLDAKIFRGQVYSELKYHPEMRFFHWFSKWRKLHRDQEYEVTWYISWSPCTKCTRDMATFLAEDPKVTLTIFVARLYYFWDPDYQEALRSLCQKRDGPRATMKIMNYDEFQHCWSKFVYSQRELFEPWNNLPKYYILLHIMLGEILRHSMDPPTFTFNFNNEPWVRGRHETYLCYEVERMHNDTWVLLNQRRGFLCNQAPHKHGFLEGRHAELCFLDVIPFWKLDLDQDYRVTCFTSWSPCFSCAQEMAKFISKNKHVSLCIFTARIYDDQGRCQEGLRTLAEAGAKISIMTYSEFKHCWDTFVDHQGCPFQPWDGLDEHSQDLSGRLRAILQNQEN
* marks the source's active call; other numbers are inactive results; / = not tested or not shown.

SMILES	PfM18AAP inh	ALR H2O2 inh	APOBEC3A inh	CR mimetic SO	CendR NRP1 mod	APOBEC3G inh
CCOC(=O)c1cnc(SCC#N)nc1N	-1	-16	9	102	-9	4
CCOCCCn1c(C)nc2c(c1=O)c1nc3ccccc3nc1n2CCC1=CCCCC1	3	-2	-3	114	2	-7
c1ccc(Cn2nnnc2C(c2cccnc2)N2CCN(c3ccccc3)CC2)cc1 (stereo not drawn)	4	98*	-2	84	9	-4
N#CC1=C(N)N(c2ccccc2)C(c2ccco2)C1(C#N)C#N (stereo not drawn)	4	94*	-3	97	4	-6
O=C(Nc1ccccc1O)N1c2ccccc2Sc2ccccc21	2	84*	-9	90	2	-4
CC(=O)Nc1ccc2c(c1)nc1n2CCSC1	-7	99*	7	100	-16	-2
COc1ccc(NC(=O)CSc2nc(NS(=O)(=O)c3ccccc3)cc(=O)[nH]2)cc1	-4	100*	4	126	-8	0
CCSc1nc2c(c(=O)[nH]c(=O)n2C)n1C/C=C(/C)Cl	2	-3	-6	97	11	-9
CCOc1ccc(C(=O)Cc2ccccc2)cc1	/	/	/	/	3	/
Cc1cc(O)cc(C)c1NS(=O)(=O)c1ccc2ccccc2c1	-6	79*	-3	104	-4	-7
O=C(c1ccccc1)N1CCN(c2nc3ccc([N+](=O)[O-])cc3s2)CC1	1	-2	-1	116	-1	10
CCOc1ccc(NC(=O)CSc2nc(O)c(C)c(=O)n2-c2ccc(F)cc2)cc1	-14	100*	3	101	-10	2
CC1(C)CC(CC(=O)NC(=S)Nc2ccc([N+](=O)[O-])cc2)C(=O)O1 (stereo not drawn)	-2	12	2	107	13	2
Oc1ccc(/C=N/Nc2nc(-c3cccnc3)nc3ccccc23)c(O)c1	30*	33	4	97	-50	-2
CCOC(=O)/C=C/C(=O)OCC(=O)Nc1ccc(Cl)cn1	-19	14	-1	97	1	-4
CC(C)OC(=O)CSc1nnc(-c2ccccn2)n1-c1ccccc1	3	-1	-1	103	21*	-3
Nc1ccc2oc3ccc(N)cc3c(=O)c2c1	24	99*	6	109	9	16
CN(C)c1ccc(CN(CC2CCCO2)C(=O)c2cccs2)cc1 (stereo not drawn)	9	92*	0	73	2	-2
CS(=O)(=O)c1ccc(Cl)c(NC(=O)CCNC(=O)c2ccco2)c1	-5	-14	-2	94	8	-11
CC(=O)c1ccc(NC(=O)CN2C(=O)NC3(CCCc4ccccc43)C2=O)cc1 (stereo not drawn)	/	-4	0	107	7	-6
CCOC(=O)CSc1c(-c2cccs2)[nH]c2ccccc12	9	72	0	137	25*	5
COc1ccc(CCC(C)Nc2ccc(F)cc2)cc1 (stereo not drawn)	5	98*	0	105	7	-8
CC1CCc2c(sc3ncnc(N4CCN(S(=O)(=O)c5cccc6nonc56)CC4)c23)C1 (stereo not drawn)	2	/	/	/	/	/
Cc1ccc2nc(C3CCCN(C(=O)NCc4ccccc4)C3)[nH]c2c1 (stereo not drawn)	10	20	0	110	0	-6
Cc1ccc(-c2c(C(=O)O)c(C(=O)O)c3n2CSC3)cc1	-10	93*	-2	83	2	-6
COc1ccc(-n2c(N)cc(=O)nc2SCC(=O)N2CCN(c3ccccc3)CC2)cc1	7	99*	-5	101	12	-6
c1ccc(-c2nnc(C(c3ccccc3)c3ccccc3)o2)cc1	6	12	-8	95	11	-6
COc1ccccc1NC(=O)c1cc(=O)[nH]c2ccccc12	-9	99*	-4	99	-6	-2
CN(CC(=O)Nc1cccc(F)c1)C(=O)C1(c2ccccc2)CC1	/	-3	-2	108	-10	-10
